Laboratory results taken from PubChem BioAssay AID720517 (National Center for Advancing Translational Sciences (NCATS), 2013).
Inconclusive results are not listed. A number with no mark means an inactive call. Calls come from the whole dose curve; as a rule, active = well fitted activation curve with a large enough effect; inconclusive = small, poorly fitted or top-dose-only effect; inactive = flat fitted curve, though single readings scatter.

Test: qHTS for Inhibitors of Cell Surface uPA Generation: FP59 Counterscreen for Cherry-picked Compounds; note: 0% is about no effect
Details: FP59 anthrax toxin cytotoxicity counterscreen, cells; series mostly up to 115 µM; activity (protection from FP59): at the top concentration

Structure (SMILES) | activity (protection from FP59)
CCc1ccccc1NC(=O)CN(C)C(=O)CSc1nnc(Nc2cccc(C)c2C)s1 | -0.108%
CC1CCCN(C(=O)c2ccc(-c3ccccc3Cl)o2)C1 (configuration not stated) | -1.48%
CC(=O)c1ccc(NC(=O)CN2CCN(c3ccccc3)CC2)cc1 | -1.25%
COCCNC(=S)N(CCc1c(C)[nH]c2ccccc12)Cc1ccco1 | -1.09%
O=[N+]([O-])c1cccc2c(N3CCOCC3)ccnc12 | -0.897%
Cc1[nH]c2ccccc2c1C(=O)COC(=O)c1cccc(S(=O)(=O)N2CCCCC2)c1 | 0.844%
N/C(=N/OC(=O)c1ccccc1F)c1nonc1N | -1.47%
COc1ccccc1NNC(=O)C(O)(c1ccccc1OC)c1ccccc1OC | -1.17%
Cc1ccc(C(=O)NC(=S)Nc2ccc3[nH]c(=O)[nH]c3c2)c(C)c1 | -1.44%
COc1cc(F)ccc1S(=O)(=O)n1c(C)nc2ccccc21 | -1.07%
Cc1ccc(NS(=O)(=O)c2c(C)nc3sccn3c2=O)c(C)c1 | -1.1%
CCOC(=O)[C@H]1[C@H]2COc3ccc(Br)cc3[C@@H]2N2C(=O)c3c(C)cc(C)cc3NC(=O)[C@@]12C | 1.95%
COc1ccc(C(=O)CC2(C(=O)O)CCCCC2)cc1 | -1.5%
Cc1ccc(-n2cccc2C(=O)NS(=O)(=O)c2ccc(C)cc2)cc1 | -1.27%
Cc1[nH]c(=O)[nH]c(=O)c1S(=O)(=O)N1CCCc2ccccc21 | -1.55%
CCOc1ccc(Cl)cc1/C=N/NC(=O)c1ccccc1 | -0.63%
COc1cc2c(cc1OC)CN(C(=O)c1ccc(-c3ccccc3)cc1)CC2 | 1.17%
O=C(CCS(=O)(=O)c1ccc2c(c1)NC(=O)CS2)NCCc1ccc(Cl)cc1 | 0.0567%
COc1ccc(N2CC(C(=O)Nc3nnc(SCCC4OCCO4)s3)CC2=O)cc1 (configuration not stated) | -1.21%
CC(OC(=O)c1cccc(-n2cnnn2)c1)C(=O)Nc1ccc(F)c(F)c1F (configuration not stated) | -1.35%
CCCCN(CC(=O)NCc1ccc(F)cc1)C(=O)c1ccco1 | -1.31%
Cc1ccc(-c2cc(C(=O)NCC3CCCO3)no2)cc1 (configuration not stated) | -1.57%
